# Assay results taken from PubChem BioAssay (NCATS).
# Inconclusive results are not listed. Where a call stands in place of a potency, no number is given. The source made the active and inactive calls. Unless noted, the call rests on the fitted dose curve; in most records, active means well fitted curve in the direction sought with a large enough effect; inconclusive means small, poorly fitted or top-dose-only effect, or another doubt; inactive means no such curve, though single readings can be large; an effect the other way counts as inactive or inconclusive.
# Legend:
# [1] = molecular target: Voltage-gated inwardly rectifying potassium channel KCNH2 (Homo sapiens) (UniProt Q12809); assay: qHTS Assay for Small Molecule Inhibitors of the Human hERG Channel Activity (AID 588834);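 further: top concentration of the series differs between compounds; lower thallium flux fluorescence means stronger hERG block; nearly all actives have a fitted effect of over 50% in size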
# Chain of Voltage-gated inwardly rectifying potassium channel KCNH2 (Homo sapiens) (Q12809 whole entry, looked up): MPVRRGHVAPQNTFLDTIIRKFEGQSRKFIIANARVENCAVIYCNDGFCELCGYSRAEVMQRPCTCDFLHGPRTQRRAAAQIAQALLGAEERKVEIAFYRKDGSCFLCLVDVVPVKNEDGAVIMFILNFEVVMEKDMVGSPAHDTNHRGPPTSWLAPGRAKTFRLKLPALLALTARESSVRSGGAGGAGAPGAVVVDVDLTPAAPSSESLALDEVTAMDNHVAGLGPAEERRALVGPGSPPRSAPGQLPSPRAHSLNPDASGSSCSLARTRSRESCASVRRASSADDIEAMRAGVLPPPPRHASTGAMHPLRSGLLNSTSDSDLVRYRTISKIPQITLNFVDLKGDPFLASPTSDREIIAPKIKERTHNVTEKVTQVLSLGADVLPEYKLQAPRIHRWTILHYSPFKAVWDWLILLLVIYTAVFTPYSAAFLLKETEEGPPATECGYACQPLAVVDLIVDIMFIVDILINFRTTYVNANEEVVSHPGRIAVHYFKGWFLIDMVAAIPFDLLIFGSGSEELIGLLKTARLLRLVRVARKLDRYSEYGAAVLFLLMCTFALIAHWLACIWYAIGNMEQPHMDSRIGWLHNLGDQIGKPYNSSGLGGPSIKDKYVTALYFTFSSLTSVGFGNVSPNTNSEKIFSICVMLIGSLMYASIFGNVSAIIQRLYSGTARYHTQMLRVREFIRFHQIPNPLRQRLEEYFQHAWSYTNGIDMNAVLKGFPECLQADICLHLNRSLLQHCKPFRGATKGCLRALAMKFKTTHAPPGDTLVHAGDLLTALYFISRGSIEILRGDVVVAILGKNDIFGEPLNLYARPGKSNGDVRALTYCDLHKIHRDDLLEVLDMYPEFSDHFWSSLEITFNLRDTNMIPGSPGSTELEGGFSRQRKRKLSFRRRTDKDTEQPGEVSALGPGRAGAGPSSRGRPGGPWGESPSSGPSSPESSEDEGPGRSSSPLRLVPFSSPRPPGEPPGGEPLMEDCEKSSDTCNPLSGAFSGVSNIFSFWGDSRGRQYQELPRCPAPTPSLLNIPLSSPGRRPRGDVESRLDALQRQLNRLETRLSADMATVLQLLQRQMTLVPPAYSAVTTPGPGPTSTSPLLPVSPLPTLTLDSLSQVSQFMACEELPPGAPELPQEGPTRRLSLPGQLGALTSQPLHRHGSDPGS
# Summary of the method: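 Blockade is seen as reduced FluxOR thallium-flux fluorescence in U2OS cells expressing hERG from a BacMam construct, in Opti-MEM with 2% FCS. Concentration-response data fitted to the Hill equation for AC50.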
# [2] = molecular target: Luciferin 4-monooxygenase (Photinus pyralis) (UniProt P08659); assay: Biochemical firefly luciferase enzyme assay for NPC (AID 624030);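 further: purified P. pyralis luciferase at 10 nM with luciferin and ATP substrate; series mostly up to about 59 µM; nearly all actives have a fitted effect of over 70% in size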
# Chain of Luciferin 4-monooxygenase (Photinus pyralis) (P08659 whole entry, looked up): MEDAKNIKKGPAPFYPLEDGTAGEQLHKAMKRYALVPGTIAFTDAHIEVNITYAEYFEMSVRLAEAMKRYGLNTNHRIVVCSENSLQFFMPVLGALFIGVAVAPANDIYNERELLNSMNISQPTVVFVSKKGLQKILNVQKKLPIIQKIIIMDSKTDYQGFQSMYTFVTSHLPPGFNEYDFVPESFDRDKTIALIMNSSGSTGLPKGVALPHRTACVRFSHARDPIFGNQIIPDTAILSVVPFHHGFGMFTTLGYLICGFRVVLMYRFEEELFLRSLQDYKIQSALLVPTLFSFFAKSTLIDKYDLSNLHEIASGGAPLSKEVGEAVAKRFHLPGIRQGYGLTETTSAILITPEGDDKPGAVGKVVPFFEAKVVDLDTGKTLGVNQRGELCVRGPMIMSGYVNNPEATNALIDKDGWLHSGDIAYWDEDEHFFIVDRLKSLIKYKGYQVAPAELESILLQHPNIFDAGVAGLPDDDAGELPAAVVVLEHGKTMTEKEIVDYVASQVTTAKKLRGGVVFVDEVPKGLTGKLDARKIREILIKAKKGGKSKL
# Summary of the method: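 Purified P. pyralis luciferase at 10 nM in 50 mM Tris Acetate (final), luminescence read within 5 minutes of enzyme addition to compounds. Activity normalised to PTC124 versus DMSO; concentration-response curves classed by r2, magnitude and activity.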
# [3] = S16 Schwann cell viability assay (CellTiter-Glo assay) (AID 624031);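 further: native untransfected S16 rat Schwann cells; cellular ATP luminescence as a viability measure; series mostly up to about 58 µM; nearly all actives have a fitted effect of over 70% in size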
# Summary of the method: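 Parental S16 cells, 24 h compound, 37 °C. ATP-luminescence viability; DMSO = 0% activity, empty wells as reference; curves classified by fit quality and efficacy.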
# [4] = S16 Schwann cell PMP22 intronic element firefly luciferase assay (AID 624032); further: nearly all actives have a fitted effect of over 30% in size; further: potency means the concentration at half of the fitted maximal effect
# Summary of the method: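 Rat S16 Schwann cells stably carrying firefly luciferase driven by a PMP22 intronic element, in 10% FBS, treated 24 h at 37 C. ONE-Glo luminescence normalized to PTC124 control and DMSO (0%); curves classed by r2, magnitude and activity.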
# [5] = S16 Schwann cell PMP22 intronic element beta-lactamase assay (AID 624044; calls by dose curve; further: nearly all actives have a fitted effect of over 15% in size)
# Summary of the method: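 Rat S16 Schwann cells with beta-Lac driven by a PMP22 intronic element, compound-treated 24 h at 37 °C. LiveBLAzer FRET B/G read: 460 nm normalized to potassium clavulanate vs DMSO; 535 nm FRET as viability; concentration-effect curves classified.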
SMILES,Potency [1],Potency [2],outcome [3],Potency [4],outcome [5]
COc1nccnc1NS(=O)(=O)c1ccc(N)cc1,inactive,inactive,inactive,inactive,
CC(=O)NCc1c(I)c(NC(C)=O)c(I)c(C(=O)O)c1I,inactive,inactive,inactive,inactive,
Cc1cc(C)c(NC(=O)CN(CC(=O)O)CC(=O)O)c(C)c1Br,inactive,inactive,inactive,inactive,
CN(C(=O)c1c(O)c2ccccc2n(C)c1=O)c1ccccc1,inactive,inactive,inactive,inactive,
CCOC(=O)[C@H](CCc1ccccc1)N[C@@H](C)C(=O)N1CCC[C@H]1C(=O)O,inactive,inactive,inactive,14.4 nM (active),
CCOC(N)=O,inactive,inactive,inactive,inactive,
O=C(O)Cc1cn(-c2ccccc2)nc1-c1ccc(Cl)cc1,inactive,inactive,inactive,inactive,
CC(=O)Oc1cccc(C)c1,inactive,inactive,inactive,inactive,
OCC(O)CS (stereo not given),inactive,inactive,inactive,inactive,
Cc1c(NC(C)C)c(=O)n(-c2ccccc2)n1C,inactive,inactive,inactive,inactive,
Cn1c(=O)c2c(ncn2CCO)n(C)c1=O,inactive,inactive,inactive,inactive,
CC(CSC(=O)c1ccccc1)C(=O)N1C[C@@H](Sc2ccccc2)C[C@H]1C(=O)O (stereo not given in full),inactive,inactive,inactive,inactive,
Nc1ncnc(Nc2ccccc2)n1,inactive,inactive,inactive,inactive,
CC(=O)N[C@@H](Cc1ccc(O)cc1)C(=O)O,inactive,inactive,inactive,inactive,
CN1CCN(C(=O)C2CCCCC2)CC1,inactive,inactive,inactive,inactive,
CCc1nnc(NS(=O)(=O)c2ccc(N)cc2)s1,inactive,inactive,inactive,inactive,inactive
Cc1ncc(CO)c(CN)c1O,inactive,inactive,inactive,inactive,
COc1cc(C(=O)NCCCCCC(=O)O)cc(OC)c1OC,inactive,inactive,inactive,inactive,
CN1C[C@@H]2C[C@H]1CN2c1cc2c(cc1F)c(=O)c(C(=O)O)cn2C1CC1,inactive,inactive,inactive,inactive,
CCCOC(=O)c1ccc(N)cc1,inactive,inactive,inactive,inactive,inactive
O=C(Cn1ccnc1[N+](=O)[O-])NCCO,inactive,inactive,inactive,inactive,
c1ccc2[nH]ccc2c1,inactive,inactive,inactive,inactive,inactive
CC(C)C[C@@H](N)C(=O)O,inactive,inactive,inactive,inactive,inactive
COC(=O)c1ccccc1C(=O)c1ccc(OCCN2CCCCC2)cc1,inactive,inactive,inactive,inactive,
C[C@@H](N)C(=O)O,inactive,inactive,inactive,inactive,inactive
